Reference: the supplement of paper PMC8728848
About 410 targets per protein were measured; listed, in parts, are those with the strongest signals and a random draw of the rest.

Target: Neu5Gc(a2-6)GalNAc
Assay: glycan array binding signal (z-score within array); higher = stronger binding
Details: glycan notation: IUPAC condensed, linker removed
Procedure, shortened: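 The binding signal is a Z-score computed within each array. Data were drawn from 3228 arrays in the Consortium for Functional Glycomics database, restricted to those with a known protein sequence. Scores were averaged over arrays of the same protein sequence at different concentrations or buffers, and over linkers, and negative values can be taken as non-binding.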

B1: Neuropilin-1 (Rattus norvegicus), Q9QWJ9 (protein)
chain: MERGLPLLCATLALALALAGAFRSDKCGGTIKIENPGYLTSPGYPHSYHPSEKCEWLIQAPEPYQRIMINFNPHFDLEDRDCKYDYVEVIDGENEGGRLWGKFCGKIAPSPVVSSGPFLFIKFVSDYETHGAGFSIRYEIFKRGPECSQNYTAPTGVIKSPGFPEKYPNSLECTYIIFAPKMSEIILEFESFDLEQDSNPPGGVFCRYDRLEIWDGFPEVGPHIGRYCGQKTPGRIRSSSGILSMVFYTDSAIAKEGFSANYSVLQSSISEDFKCMEALGMESGEIHSDQITASSQYGTNWSVERSRLNYPENGWTPGEDSYREWIQVDLGLLRFVTAVGTQGAISKETKKKYYVKTYRVDISSNGEDWITLKEGNKAIIFQGNTNPTDVVFGVFPKPLITRFVRIKPASWETGISMRFEVYGCKITDYPCSGMLGMVSGLISDSQITASNQGDRNWMPENIRLVTSRTGWALPPSPHPYINEWLQVDLGDEKIVRGVIIQGGKHRENKVFMRKFKIAYSNNGSDWKMIMDDSKRKAKSFEGNNNYDTPELRAFTPLSTRFIRIYPERATHSGLGLRMELLGCEVEVPTAGPTTPNGNPVDECDDDQANCHSGTGDDFQLTGGTTVLATEKPTIIDSTIQSEFPTYGFNCEFGWGSHKTFCHWEHDSHAQLRWRVLTSKTGPIQDHTGDGNFIYSQADENQKGKVARLVSPVVYSQSSAHCMTFWYHMSGSHVGTLRVKLHYQKPEEYDQLVWMVVGHQGDHWKEGRVLLHKSLKLYQVIFEGEIGKGNLGGIAVDDISINNHIPQEDCAKPTDLDKKNTEIKIDETGSTPGYEEGKGDKNISRKPGNVLKTLDPILITIIAMSALGVLLGAVCGVVLYCACWHNGMSERNLSALENYNFELVDGVKLKKDKLNPQSNYSEA
glycan array binding signal (z-score): -0.331
